From PubChem BioAssay AID430 (Sanford-Burnham Center for Chemical Genomics, 2006)
In all, about 63,000 compounds went through this assay and about 1,100 (1.7%) were called active. Rule as the data show it: active = cytotoxicity above about 50%; inactive = the rest. What follows is part of a selection rich in actives, with near analogues and random picks from the rest. Results with a measured potency or affinity are listed apart.

Test: HPDE-C7 pancreatic duct cell viability loss – fluorescence, HTS (AID 430);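 also: cells exposed to compound for 48 hours before viability readout; 0% = vehicle and 100% = reference cytotoxic drug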
Details: HPDE-C7 pancreatic duct cells viability, at 10 µM, active compounds read high

Row | Structure (SMILES) | cytotoxicity
1 | COC(=O)c1ccc(Oc2cc(C)nc(NCc3ccccc3)n2)cc1 | -4.2% (inactive)
2 | COc1ccccc1Nc1nc(C2(C)CCC(=O)O2)cs1 (stereo not drawn) | 6.8% (inactive)
3 | CCN(CC)CCNC(=O)c1ccc2c(c1)ncn2C1CCCCC1 | 0.5% (inactive)
4 | Cc1sc2ncn3ncnc3c2c1C | 4.8% (inactive)
5 | CC(=O)O[C@@]12CO[C@@H]1C[C@H](O)[C@@]1(C)C(=O)[C@H](O)C3=C(C)[C@@H](OC(=O)[C@H](O)[C@@H](NC(=O)OC(C)(C)C)c4ccccc4)C[C@](O)([C@@H](OC(=O)c4ccccc4)[C@H]21)C3(C)C | 51.5% (active)
6 | Cc1ccc(NCC(O)C(O)C(O)CO)cc1C (stereo not drawn) | 53.3% (active)
7 | COc1ccccc1N1CCN(Cc2ccco2)CC1 | -25.7% (inactive)
8 | Cc1ccc(C(=O)CSC2=C(C#N)C(c3ccco3)C3=C(CCCC3=O)N2)cc1 (stereo not drawn) | 76.5% (active)
9 | CC1(C)Cc2c(sc3ncn4nc(CCC(=O)O)c(=O)nc4c23)CO1 | -23.3% (inactive)
10 | CC(C)CC(=O)Nc1ccc(-c2cn3ccsc3n2)cc1 | 51.9% (active)
11 | CCOC(=O)c1c(C)oc2c1cc(O)c1ccccc12 | 15.4% (inactive)
12 | COc1ccc(Cl)cc1N1CC(C(=O)Nc2nccs2)CC1=O (stereo not drawn) | 2.4% (inactive)
13 | CCCCNc1nc2ccccc2n1CC(=O)N1CCc2ccccc2C1 | -0.3% (inactive)
14 | CN(c1ccc(C(=O)NCc2ccccc2)cc1)S(C)(=O)=O | -26.5% (inactive)
15 | O=C(NC(O)C(=O)c1cccs1)c1cccnc1 (stereo not drawn) | -20.3% (inactive)
16 | O=C(O)CCCNc1cc(N2CCC3(CC2)OCCO3)c2noc3c2c1C(=O)c1ccccc1-3 | 34.7% (inactive)
17 | O=C(Cn1cc2c(n1)CCCC2)NCCc1ccccc1 | -13% (inactive)
18 | CCOC(=O)C1=C(C)OC(N)=C(C#N)C1c1ccc(OC)c(C)c1OC (stereo not drawn) | -1.3% (inactive)
19 | Cc1ccc2nc3ccc(N4CCCC4)nn3c(=O)c2c1 | 4.6% (inactive)
20 | COc1ccccc1-n1nnnc1SCc1ccccc1 | -13.8% (inactive)
21 | Cc1ccc2[nH]c(=O)c(CN(Cc3nnnn3C3CCCC3)C3CCCCC3)cc2c1 | 9.3% (inactive)

Row | Structure (SMILES) | cytotoxicity
22 | CCn1c(SCC(=O)c2cc(OC)ccc2OC)nnc1-c1ccncc1 | 6.4% (inactive)
23 | COc1ccc(-c2cnc(SCC(=O)Nc3ccc4c(c3)OCO4)n2Cc2ccco2)cc1 | 5% (inactive)
24 | [O-][n+]1onc2c1CCc1nnc(-c3ccccc3)cc1-2 | 5.5% (inactive)
25 | Cc1ccc(-n2c(SCC(=O)Nc3ccc4c(c3)OCO4)nnc2-c2ccoc2C)cc1 | 36.3% (inactive)
26 | COc1cc(S(=O)(=O)N(Cc2cccnc2)Cc2ccco2)ccc1-n1cnnn1 | -4.3% (inactive)
27 | Cc1oc2ccc(OC(=O)N3CCOCC3)cc2c1C(=O)OC(C)C | -25.5% (inactive)
28 | CCCOc1ccc(C2c3c(oc4cc(C)c(C)cc4c3=O)C(=O)N2CCCN(C)C)cc1 (stereo not drawn) | -4.2% (inactive)
29 | CC(=O)Nc1c(O)n(C)c2ccccc12 | -20.2% (inactive)
30 | Cc1cc2c(c(N3CCOCC3)n1)C(=O)OC2 | -1.9% (inactive)
31 | O=c1nc2n(c3ccccc13)Cc1ccccc1-2 | -1.4% (inactive)
32 | Cc1nc(Sc2nnnn2-c2ccccc2)c(C#N)c(C)c1C | -11.7% (inactive)
33 | Cn1c(=O)oc2cc(S(=O)(=O)N3CCCC(C(=O)NCc4cccs4)C3)ccc21 (stereo not drawn) | -3.9% (inactive)
34 | O=S1(=O)C=C(Sc2nnc(-c3ccccc3)o2)c2ccccc21 | 47.8% (inactive)
35 | Cc1occc1C(=O)NCc1ccc2c(c1)OCO2 | 42.9% (inactive)
36 | COCCOC(=O)c1[nH]c2c(c1C)C(=O)C(C(=O)OC)C(C)C2 (stereo not drawn) | -7.3% (inactive)
37 | S=C1SCN(CCN2CCOCC2)CN1Cc1ccccc1 | 60.6% (active)
38 | CC(C)Nc1nc(-c2ccccc2)nc(-n2ccnc2)n1 | 58.3% (active)
39 | CC(Oc1ccc(Cl)cc1Cl)C(=O)Nc1ccncc1 (stereo not drawn) | -0.5% (inactive)
40 | COCCNC(=O)c1cnn2c(C(F)(F)F)cc(-c3ccc4c(c3)OCO4)nc12 | 4.1% (inactive)
41 | O=S(=O)(c1cccc2cccnc12)N1CCc2ccccc21 | -5.3% (inactive)
42 | Cc1cc(NC(=O)CCc2ccc(C)o2)no1 | -11.8% (inactive)

Row | Structure (SMILES) | cytotoxicity
43 | CCOc1ccc2[nH]c(=O)c(CN(Cc3ccco3)C(=O)c3cccc(F)c3)cc2c1 | 78% (active)
44 | CCn1c(=O)cc(OCC(=O)N2CCCC2)c2ccccc21 | -3% (inactive)
45 | CCCCN(C)S(=O)(=O)c1ccc(C(=O)Nc2nnc(CSC)o2)cc1 | 11.6% (inactive)
46 | c1ccc(-c2cnc(CSc3ncnc4sccc34)o2)cc1 | -9% (inactive)
47 | O=C(CN1CCc2ccccc2C1)Nc1ccccc1N1CCCCCC1 | 93.4% (active)
48 | CC1CCCN(S(=O)(=O)c2ccc(C(=O)Nc3nnc(-c4ccccc4Cl)o3)cc2)C1 (stereo not drawn) | 60.8% (active)
49 | COc1cc(C2C(C#N)=C(C)NC3=C2C(=O)CC(C)(C)C3)ccc1O (stereo not drawn) | -9.2% (inactive)
50 | O=C(CCC1CCCC1)N1CCN(C(=O)COc2ccccc2)CC1 | 8.2% (inactive)
51 | COc1ccc(S(=O)(=O)n2nc(OC(=O)c3ccc(C)cc3)cc2N)cc1 | -9.2% (inactive)
52 | Cc1ccc(OCC(=O)N2CCN(C(=O)Cc3ccccc3)CC2)cc1 | -0.3% (inactive)
53 | CSc1ccc(S(=O)(=O)Nc2ccc3c(c2)OCCO3)cc1 | 8.6% (inactive)
54 | COCCNC(=O)c1c(N)n(/N=C/c2cccs2)c2nc3ccccc3nc12 | 42.8% (inactive)
55 | CCOC(=O)CSC1=NC(=O)CS1 | -7% (inactive)
56 | CCCc1cc(C(=O)NC2CCCC2)no1 | -4.5% (inactive)
57 | Cc1cccc2sc(NC(=O)CNS(=O)(=O)c3ccc(Br)s3)nc12 | 1.3% (inactive)
58 | COc1ccccc1S(=O)(=O)Cc1ccc(C(=O)NCCN(C)C)o1 | 8% (inactive)
59 | NC(=O)CSc1nnc(Cn2c(=O)sc3ccccc32)n1-c1ccccc1 | 3.5% (inactive)
60 | CCOC(=O)c1[nH]c(C)c(C(=O)c2cc(F)ccc2F)c1C | 72.2% (active)
61 | COC(=O)c1[nH]c2c(c1C)C(=O)CC(c1ccc(C)cc1)C2 (stereo not drawn) | 1.7% (inactive)
62 | COc1ccc(CNC(=O)C2COc3ccccc3O2)c(OC)c1 (stereo not drawn) | -4.4% (inactive)
63 | O=C(c1cc2nc(-c3ccco3)cc(C(F)(F)F)n2n1)N1CCCc2ccccc21 | -11.2% (inactive)
